Screening data: PubChem, Broad Institute
Compounds with a hit are over-represented: about 2.5% of the library has one in this group of screens.
MLL AF4-AF9 inh = MLL-AF4/AF9 protein interaction inhibition; inhibition, % at 10 µM; AlphaScreen, biotin-AF4 peptide binding to FLAG-AF9; AID 651704; actives 0.47% (n = 350,000);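 active means every replicate reaching a set inhibition limit, whatever the replicate mean, cut at about 25% in these data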;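 further: 0% = plate neutral control median and 100% = total signal loss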
Ecoli rRNA inh = inhibits bacterial ribosomal RNA function over humanized ribosomes | GFP signal change (wild-type ribosome), % (test concentration not listed) | E. coli WT GFP vs humanized-ribosome RFP mutants, fluorescence, 24 h; stronger effect = lower value; DMSO median 0, no signal -100 | actives 1.6% (n = 350,000);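 active means significant combined selectivity score with lowered wild-type GFP, culture density cut under 30%, mutant RFP and density less affected; inactive means any of these conditions unmet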
Casp6 inh = caspase-6 (human) enzyme inhibition | P55212 | purified caspase-6, Z-VEID-R110 cleavage fluorescence | inhibition, % at 12.5 µM | actives 0.53% (n = 350,000);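 active means mean inhibition across replicates at least about 35%, with every replicate also reaching that limit, limit read from the data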;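 further: 0% = median of neutral control wells and 100% = no fluorescence left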
Target sequence (P55212 24-179 limits assumed): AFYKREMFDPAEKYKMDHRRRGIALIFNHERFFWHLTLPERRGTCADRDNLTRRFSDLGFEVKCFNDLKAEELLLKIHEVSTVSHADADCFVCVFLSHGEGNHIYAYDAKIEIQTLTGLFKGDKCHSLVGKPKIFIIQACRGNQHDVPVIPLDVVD
Target sequence (P55212 194-293 limits assumed): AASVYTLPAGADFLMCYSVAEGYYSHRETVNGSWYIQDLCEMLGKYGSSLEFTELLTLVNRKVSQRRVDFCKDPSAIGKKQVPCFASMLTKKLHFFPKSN
RAD52 inh = RAD52 (human) annealing inhibition; P43351; recombinant RAD52 DNA annealing, FRET fluorescence; inhibition, % at 18.7 µM; actives 0.46% (n = 360,000);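 active means every replicate showing at least 50% inhibition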
NSD2 inh = inhibitors of human histone methyltransferase NSD2; O96028; NSD2 peptide methylation, AlphaScreen, 120 min; inhibition, % at 12.5 µM; actives 0.54% (n = 310,000); AID 743445; in the data active means inhibition above about 50%
Numbers without * were called inactive; i = inactive; . = no result given; ! = a repeat was not active.

SMILES	MLL AF4-AF9 inh	Ecoli rRNA inh	Casp6 inh	RAD52 inh	NSD2 inh
C[C@H](CO)N1C[C@H](C)[C@H](CN(C)S(=O)(=O)c2cn(C)cn2)Oc2ncc(-c3ccccc3)cc2C1=O	-1	0	4	4	.
O=C1O[C@@H](c2ccccc2)[C@@H](c2ccccc2)N2[C@@H](c3ccccc3OCCO)[C@]3(C(=O)Nc4ccc(C#CCCO)cc43)[C@@H](C(=O)N3CCN(c4ncccn4)CC3)[C@H]12	-1	.	0	76*	.
Cc1cc(=O)oc2c3c(cc(OCC(=O)NC(Cc4ccc(Cl)cc4)C(=O)O)c12)OC(C)(C)CC3 (centres undefined)	-2	-38*	0	-6	.
CCC(=O)N1CC[C@H]2[C@@H]1c1cc(-c3cccc(F)c3)ccc1N(C)[C@H]2CO	.	-12	.	.	.
CC1=C(C(=O)OCc2ccccc2)C(c2ccc(-c3ccccc3)cc2)NC(=O)N1CCCCCC(=O)O (centres undefined)	1	-34*	11	-11	.
O=C(C[C@H]1C[C@H]2c3cc(NS(=O)(=O)c4ccc(F)cc4)ccc3O[C@H]2[C@@H](CO)O1)NCc1ccncc1	1	2	2	3	.
C[C@H]1CCCCO[C@H](CN(C)C(=O)Nc2ccc(F)cc2)[C@@H](C)CN([C@@H](C)CO)C(=O)c2cc(NC(=O)Cc3ccccc3)ccc2O1	-1	0	43*	-28	.
COc1ccccc1-c1ccc(C2[C@@H]3CN(S(=O)(=O)c4ccc(F)cc4)C[C@H]2N3)cc1 (some centres undefined)	1	-58	-1	61*!	.
Cc1ccc(C(=O)OCC(=O)NCc2ccco2)cc1C	1	4	2	-2	1
CCCN(C)C[C@H]1OCCCC[C@@H](C)Oc2ccc(NC(=O)Nc3ccc(OC)cc3)cc2C(=O)N([C@@H](C)CO)C[C@H]1C	12	3	0	53*	.
COc1cccc(S(=O)(=O)N2C[C@@H]3N[C@H](C2)C3c2ccc(-c3cccc(C)c3)cc2)c1 (some centres undefined)	-4	2	1	57*!	.
CC1CCN(c2ccc3nnc(CCC(=O)Nc4cccc(F)c4)n3n2)CC1	2	-30*	5	-16	2
CN(C)CC(=O)N1[C@@H](C#N)[C@@H](c2ccccc2-c2ccc(C(=O)N(C)C)cc2)[C@@H]1CO	-3	3	-2	0	.
COc1cc(OC)c2c(-c3ccccc3)cc(=O)oc2c1C(CCN1CCCC(C)C1)c1ccc2c(c1)OCO2 (centres undefined)	32*	-9	-3	17	.
CC(=O)c1c(C)oc2c1cc(O)c1ccccc12	6	6	-5	-9	.
CN(C)c1ccc2c(c1)[C@@H]1C[C@@H](CC(=O)NCc3ccccn3)O[C@@H](CO)[C@@H]1O2	2	5	40*	-64	.
Cc1cc(N/N=C/c2ccccc2)nc(NCc2ccccc2)n1	5	-35*	0	-20	-1
O=C(Nc1ccc(S(=O)(=O)N2CCCCCC2)cc1)c1[nH]ncc1[N+](=O)[O-]	2	-40*	1	-27	0
CSCC[C@H](NS(=O)(=O)c1ccc(C(C)=O)cc1)c1nnc2ccccn12	-1	4	37*	-9	21
CCCOc1ccc2c(c1)C(=NN=C(N)N)c1cc(OCCC)ccc1-2	32*	-60	-101	4	8
COc1ccc(C#Cc2ccc3c(c2)[C@H]2[C@H](CCN2C(=O)C2CCC2)[C@@H](CO)N3)cc1	18	-2	1	11	.
O=C(NC1CCN(C(=O)N2c3ccccc3Sc3ccccc32)CC1)c1ccccc1F	8	-20*	-2	-17	18
Cc1[nH]n(C(N)=S)c(=O)c1N=Nc1cccc(C(F)(F)F)c1	-1	8	-3	-12	2
CCOC(=O)c1c(NCC2CCCO2)c2ccccc2[nH]c1=O (centres undefined)	.	.	.	.	-4
Clc1cccc(CN2CCC3CC2c2cc(N4CCCCC4)ccc23)c1 (centres undefined)	26*	-31	-1	-31	.
SMILES	MLL AF4-AF9 inh	Ecoli rRNA inh	Casp6 inh	RAD52 inh	NSD2 inh
CC1=C(C(=O)OCc2ccccc2)C(c2ccc3ccccc3c2)NC(=O)N1CCCCCC(=O)O (centres undefined)	-14	.	4	-3	.
COc1ccc2c3c(n(C)c2c1)[C@@H](CO)N(C(=O)Cc1ccccn1)CC31CN(CC2CCOCC2)C1	1	1	1	0	.
Cc1ccc(NC(=O)c2sc(C)nc2C)c(C)c1	5	4	51*	-8	-2
CCOC(=O)Cn1c(=O)oc2cc(S(=O)(=O)N(C)c3cccc(C)c3)ccc21	-2	-22*	1	-89	-2
COc1ccc(C(=O)Nc2ccc3[nH]ccc3c2)cc1	3	-31*	-1	-10	3
C[C@H]1CCCCO[C@H](CN(C)C(=O)CCCN(C)C)[C@@H](C)CN([C@@H](C)CO)C(=O)c2cc(NS(=O)(=O)c3ccc(F)cc3)ccc2O1	-1	1	3	8	.
COCC(=O)N1CC(=O)N2[C@@H](CO)[C@@H](c3ccc(C#CC4CCCC4)cc3)[C@@H]2C1	-2	-2	-2	-8	.
C[C@H](CO)N1C[C@H](C)[C@@H](CN(C)Cc2ccc(C(=O)O)cc2)Oc2ncc(-c3ccccc3)cc2C1=O	0	-1	2	15	.
O=C1NC[C@@H](CCCCN2C[C@H](Cc3ccc(O)cc3)N(CCc3ccccc3)C(=O)C2=O)N(CC2CCCCC2)C1=O	8	-15	4	-5	.
Cc1cc2nc(-c3ccccc3)cc(=O)n2[nH]1	49*	-9	-1	-5	-2
Fc1ccc(-c2csc(-c3ccncc3)n2)cc1	0	-1	-1	0	1
COc1ccc(S(=O)(=O)N(C)C[C@H]2Oc3ccc(NC(=O)CCN4CCOCC4)cc3CC(=O)N([C@@H](C)CO)C[C@@H]2C)cc1	-1	1	-1	5	.
COC(=O)[C@@H]1[C@@H](CO)[C@@H]2Cn3c(cccc3=O)[C@@H]2N1CC1CCOCC1	-5	3	74*	-320	.
COc1ccc(NC(=O)N2CCCCN3[C@H](C2)[C@@H](c2ccc(C#Cc4ccccc4)cc2)[C@@H]3CO)cc1	-8	.	-2	82*	.
C/C=C/c1ccc([C@@H]2[C@H]3CN(C(=O)CN(C)C)CCCCN3[C@H]2CO)cc1	.	5	.	.	.
Cc1cc(NC(=O)C2CC(=O)N(c3cccc(C)c3C)C2)no1 (centres undefined)	44*	7	-2	-3	-2
CCc1nc2ccc(C(=O)NCCCN(C)C)cn2c1N(C)Cc1ccc(OC)cc1	6	-2	-29	-6	7
C[C@H](CO)N1C[C@H](C)[C@@H](CN(C)CC2CCCC2)Oc2ncc(Br)cc2C1=O	-2	5	-1	-4	.
O=C1C(=C(c2ccccc2)N2CCOCC2)Cc2ccccc21	16	-22*	-1	-7	11
COc1ccc(C(=O)N/N=C/c2ccc(N3CCOCC3)s2)cc1OC	-3	-16*	2	-6	3
Cc1ccc(-c2cn(-c3ccc(OC(F)F)cc3)c3[n+]2CCCCC3)cc1	-3	-36*	-9	-2	-4
CCC(=O)N(C)C[C@@H]1Oc2cc(C3=CCCCC3)ccc2S(=O)(=O)N([C@@H](C)CO)C[C@H]1C	.	-1	.	.	.
C[C@H]1CC(=O)NCC/C=C\C[C@H](c2cccc(Cl)c2)NC1=O	.	-3	.	.	.
